# An excerpt weighted towards active compounds, which were near 2% of everything screened.
# A3G deaminase – APOBEC3G DNA deaminase inhibitors, primary screen, biochemical, fluorescence, single-stranded DNA substrate, uHTS; DNA dC->dU-editing enzyme APOBEC-3G (Homo sapiens), Q9HC16; recombinant A3G, ssDNA deamination FAM/TAMRA fluorescence; inhibition, % at 20 µM; hit rate 0.28% among 330,000; AID 493012, 2011;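 active = inhibition of at least 40% at 20 µM, with no more than 30% in the related APOBEC3A deaminase screen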
# Target sequence (Q9HC16 whole entry, looked up): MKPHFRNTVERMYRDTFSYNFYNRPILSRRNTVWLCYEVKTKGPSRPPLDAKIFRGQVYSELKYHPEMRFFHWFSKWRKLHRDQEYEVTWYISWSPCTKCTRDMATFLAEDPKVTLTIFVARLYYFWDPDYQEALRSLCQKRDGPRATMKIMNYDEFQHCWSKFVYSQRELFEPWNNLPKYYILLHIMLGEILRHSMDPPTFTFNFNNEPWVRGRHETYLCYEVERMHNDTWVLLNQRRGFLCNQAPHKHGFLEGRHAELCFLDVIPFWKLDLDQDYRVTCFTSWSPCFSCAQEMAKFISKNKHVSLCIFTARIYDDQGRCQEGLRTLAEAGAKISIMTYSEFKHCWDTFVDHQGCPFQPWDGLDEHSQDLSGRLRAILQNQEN
# Fh CTSL1 inh – Fasciola hepatica cathepsin L1 inhibitors, primary screen, counter-screen for PFM18AAP inhibitor project, biochemical, QFRET, fluorogenic peptide substrate | recombinant F. hepatica cathepsin L1, Z-Leu-Arg-MCA fluorescence | inhibition, % at 5.96 µM | hit rate 0.49% among 300,000 | AID 1906, 2009;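 active = inhibition above the mean of all tested compounds plus 3 SD, set per screening campaign, cut at about 17% in these data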
# HGIII-sPLA2 inh – human group III sPLA2 inhibitors, primary screen, biochemical, QFRET, BODIPY PC-A2 liposome substrate; AID 743126, 2013; inhibition, % at 12.2 µM; QFRET BODIPY PC-A2 liposome hydrolysis, fluorescence; hit rate 0.56% among 370,000;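 active = inhibition above mean plus 3 SD of compounds lying within the high and low control bounds, cut at about 19% in these data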
# NALP1 yeast inh – NALP1 inflammasome inhibitors in reconstituted yeast, colorimetric, S. cerevisiae, triplicate retest; S. cerevisiae NALP1/ASC/caspase-1 growth, X-gal OD620, 72 h; inhibition, % at 10 µM; hit rate 0.61% among 280,000; AID 2071, 2009; in the data active = inhibition mostly above about 24%, no sharp cut-off; inactive = mostly below about 32%
# A3A deaminase – APOBEC3A ssDNA deaminase inhibitors, primary screen, selectivity assay for APOBEC3G inhibitor project, biochemical, FAM/TAMRA oligo cleavage fluorescence | recombinant A3A, FAM/TAMRA ssDNA deamination fluorescence | inhibition, % at 20 µM | hit rate 0.41% among 330,000 | AID 493011, 2011;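 active = at least 40% inhibition at 20 µM here, with at most 30% in a related deaminase screen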
# Target sequence (P31941 whole entry, looked up): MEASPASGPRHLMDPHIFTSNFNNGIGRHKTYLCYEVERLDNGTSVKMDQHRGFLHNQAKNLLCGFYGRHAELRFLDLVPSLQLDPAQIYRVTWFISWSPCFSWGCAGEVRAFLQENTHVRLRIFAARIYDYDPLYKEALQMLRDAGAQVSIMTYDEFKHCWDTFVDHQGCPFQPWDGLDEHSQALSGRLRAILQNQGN
# A3G conf – APOBEC3G deaminase inhibitor retest, confirmation, biochemical, fluorescence, single-stranded DNA substrate, single concentration; shares compounds with A3G deaminase; recombinant A3G ssDNA deaminase, UDG/FAM-TAMRA fluorescence; inhibition, % at 20 µM; hit rate 72% among 890;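 active = inhibition reaching a set limit in any replicate at 20 µM, the limit being 80% of the first screen's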
# UDG ctr A3G – E. coli UDG inhibitors, confirmation, counter-screen for APOBEC3G inhibitor project, biochemical, single concentration, fluorescence, FAM/TAMRA oligo; shares compounds with A3G deaminase; UDG counterscreen; inhibition, % at 20 µM; 710 tested, under 10 active;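 active = compounds giving 40% or more inhibition at 20 µM in any one of the three replicates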;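 note: inhibitors lower the FAM signal released by uracil excision and alkaline cleavage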
# hGIII sPLA2 conf – human group III sPLA2 inhibitors, confirmation, biochemical, QFRET, triplicate; shares compounds with HGIII-sPLA2 inh; recombinant hGIII-sPLA2, BODIPY PC-A2 QFRET fluorescence; inhibition, % at 12.2 µM; hit rate 34% among 2,000;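 active = mean inhibition across triplicates above the hit cutoff set in the earlier primary screen, cut at about 19% in these data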
# BODIPY interf – 535nm fluorescence optical interference, confirmation, artefact control for HGIII-sPLA2 inhibitor project, biochemical, QFRET. shares compounds with HGIII-sPLA2 inh. BODIPY FL product fluorescence interference. inhibition, % at 12.2 µM. hit rate 8.5% among 2,000;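 active = average inhibition above the solvent-only control mean plus 3 SD, cut at about 6% in these data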
# BODIPY interf DR – 535nm fluorescence optical interference, dose response, artefact control for HGIII-sPLA2 inhibitor project, biochemical, QFRET; shares compounds with HGIII-sPLA2 inh; BODIPY FL product fluorescence interference, cell-free; IC50, µM; 240 tested, under 10 active;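 active = IC50 at or below 10 µM; inactive = IC50 above 10 µM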
# Hits are given with their value; n = inactive; x = no result shown.
SMILES,A3G deaminase,Fh CTSL1 inh,HGIII-sPLA2 inh,NALP1 yeast inh,A3A deaminase,hGIII sPLA2 conf,BODIPY interf,others
O=C(NCCCn1ccnc1)C(Cl)(Cl)Cl,43.8,n,n,n,n,x,x,A3G conf=n
Cn1c(O)c(C=NCc2ccco2)c(=O)n(C)c1=O,n,n,n,n,n,x,x,
O=c1[nH]c(=S)n(C2CC2)c(O)c1/C=N/Nc1cccc2ccccc12,55.0,n,n,n,n,x,x,A3G conf=n
O=C1CN=C(c2ccccc2F)c2cc(Cl)ccc2N1,n,n,19.3,n,n,n,n,
Cc1c(N=Nc2c(O)n(C)c(=O)n(C)c2=O)c(=O)n(-c2ccccc2)n1C,n,n,19.4,n,n,n,n,
C[C@]12CCC3C(CC[C@H]4C[C@H](O)CC[C@]34C)C1CC(=O)[C@@H]2O (stereo partly specified),n,x,n,x,n,x,x,
COc1ccc(NC(=S)NC(NC(=O)CF)C(Cl)(Cl)Cl)cc1[N+](=O)[O-] (stereo unspecified),n,n,19.2,n,n,n,n,
O=C(C[N+]12CCC(CC1)C(OC(=O)c1ccccc1)C2)c1ccc([N+](=O)[O-])cc1 (stereo unspecified),n,n,21.7,n,n,n,n,
NS(=O)(=O)c1ccc(-c2ccc(C=C3C(=O)NC(=S)NC3=O)o2)cc1,47.9,n,n,n,n,x,x,A3G conf=47.1
Nc1ccc(-c2ccc(N)cc2)cc1,x,x,19.2,x,x,n,n,
CCc1ccc(/C=C(/C#N)C(N)=S)cc1,n,n,24.1,n,n,29.4,n,BODIPY interf DR=n
COc1ccccc1N1CCN(Cc2ccc(F)cc2)CC1,n,n,n,n,n,x,x,
NS(=O)(=O)c1ccc(-c2ccc(C=C3C(=O)NC(=O)NC3=O)o2)cc1,n,n,n,n,n,x,x,
O=C(O)c1ccccc1-c1ccc(C=C2C(=O)N(c3ccccc3)C(=S)N(c3ccccc3)C2=O)o1,n,n,n,n,n,x,x,
COc1ccc(Cc2cn(C)c(N)n2)cc1,x,x,n,x,x,x,x,
Clc1cccc(N2CCNCC2)c1Cl,n,n,24.6,n,n,n,n,
O=C1CC(c2ccccc2)CN1 (stereo unspecified),n,n,24.2,x,n,n,n,
Cc1cc(C(=O)N=Nc2c(O)n(C)c3ccccc23)c(C)o1,n,n,22.5,n,n,n,n,
CN1C(C(=O)N2CCC3(CC2)OCCO3)=CC(c2ccc(F)cc2)=NS1(=O)=O,n,n,n,n,n,x,x,
O=C(C[N+]12CCC(CC1)C(CO)C2)c1ccc([N+](=O)[O-])cc1 (stereo unspecified),n,n,n,n,n,x,x,
CCC(C)n1c(O)c(/C=N/Nc2ccccc2)c(=O)[nH]c1=S (stereo unspecified),48.8,n,n,n,n,x,x,A3G conf=n
CCC(=NCc1ccco1)c1c(O)n(C)c(=O)n(C)c1=O,n,n,19.7,x,n,n,n,
CC1SC2(CN3CCC2CC3)NC1=O (stereo unspecified),n,n,n,n,n,x,x,
CC1C(c2cccs2)=[N+]([O-])C(C)(C(=O)c2ccc(F)cc2)N1O (stereo unspecified),n,n,n,x,n,x,x,
Cn1c(NN=O)nc2ccccc21,58.9,n,n,n,n,x,x,A3G conf=28.4;UDG ctr A3G=n
SMILES,A3G deaminase,Fh CTSL1 inh,HGIII-sPLA2 inh,NALP1 yeast inh,A3A deaminase,hGIII sPLA2 conf,BODIPY interf,others
CCOP(=O)(C#CC(C)(C)C)C(O)(c1ccccc1)C(F)(F)F (stereo unspecified),n,n,n,n,n,x,x,
O=c1[nH]c(=O)n(CCC2=CCCCC2)c(O)c1/C=N/Nc1ccccc1,n,n,n,n,n,x,x,
CN(C)c1ccc(-[n+]2c(-c3ccccc3)cc(-c3ccccc3)cc2-c2ccccc2)cc1,n,x,22.2,n,n,27.2,n,
O=C1NC(=S)NC(=O)C1c1ccccc1,x,x,n,x,x,x,x,
O=C1Nc2ccccc2Oc2ccccc21,x,x,n,x,x,x,x,
O=c1[nH]c(=O)n(CCC2=CCCCC2)c(O)c1/C=N/Nc1cccc2ccccc12,41.5,n,n,x,n,x,x,A3G conf=n
c1ccc2c3c([nH]c2c1)CNCC3,n,n,23.5,n,n,n,n,
CCCCC(=O)N/N=C/c1c(O)n(-c2cccc3ccccc23)c(=O)[nH]c1=O,n,n,n,n,n,x,x,
CCC12CN3CC(CC)(CN(C1)C3c1cccnc1)C2=O (stereo unspecified),n,n,n,n,n,x,x,
C=C[C@@H]1C[C@@]1(C)[C@@H](NP(=O)(c1ccccc1)c1ccccc1)c1ccccc1,n,n,n,n,n,x,x,
C/C(O)=C(\C#N)C(=O)Nc1cc(Br)ccc1Br,n,n,n,x,n,x,x,
c1ccc(-c2cc(-c3ccccc3)[n+](-c3ccccc3)c(-c3ccccc3)c2)cc1,n,n,n,x,n,x,x,
CC1CC2(C)C(CCC3C2CCC2(C)C(OP(=O)(N4CC4)N4CC4)CCC32)CC1=O (stereo unspecified),x,x,24.7,x,x,n,n,
CCOP(=O)(OCC)C(NC(=O)CN1C(=O)c2ccccc2S1(=O)=O)C(Cl)(Cl)Cl (stereo unspecified),n,n,n,n,n,x,x,
CC(=O)N1N=C(c2c(O)n(C)c(=O)n(C)c2=O)CC1c1ccccc1 (stereo unspecified),n,n,n,n,n,x,x,
C[C@]12CCC3C(CC[C@H]4C[C@@H](O)CC[C@]34C)C1C[C@@H](O)[C@@H]2O (stereo partly specified),x,x,n,x,x,x,x,

# Screening data from PubChem.
